Screening data (PubChem)
In the library only some 3.9% were active in any assay of this set; here they are far more common.
BoNT A protease: BoNT A light chain protease inhibition | multiplex microsphere protease substrate cleavage, flow cytometry | 360,000 compounds, 0.17% hits | inhibition, % at 10 µM; also: plate controls were buffer without enzyme for full effect and enzyme alone for no effect
BoNT F protease: blocks Botulinum neurotoxin F light chain protease. AID 588497. 360,000 compounds, 0.22% hits. inhibition, % at 10 µM. Multiplex microsphere protease cleavage assay, flow cytometry; in the data active = inhibition above about 35%, passing the limit was not always enough; inconclusive = no clear call, values can overlap the other calls; also: plate controls were buffer without enzyme for full effect and enzyme alone for no effect
Bead autofluor: counter-screen for toxin protease inhibitors: compound fluorescence. compound autofluorescence counterscreen, microsphere flow cytometry; active compounds read high. 360,000 compounds, 3.1% hits. fluorescence intensity (concentration not given with the values); in the data active = fluorescence intensity above about 16000; inconclusive = no clear call, values can overlap the other calls
Anthrax LF prot: inhibitors of Bacillus anthracis lethal factor protease. 360,000 compounds, 0.12% hits. P15917. AID 588501. multiplex microsphere protease cleavage assay, LF. inhibition, % at 10 µM; also: plate controls were buffer without enzyme for full effect and enzyme alone for no effect
Target sequence (P15917 whole entry, looked up): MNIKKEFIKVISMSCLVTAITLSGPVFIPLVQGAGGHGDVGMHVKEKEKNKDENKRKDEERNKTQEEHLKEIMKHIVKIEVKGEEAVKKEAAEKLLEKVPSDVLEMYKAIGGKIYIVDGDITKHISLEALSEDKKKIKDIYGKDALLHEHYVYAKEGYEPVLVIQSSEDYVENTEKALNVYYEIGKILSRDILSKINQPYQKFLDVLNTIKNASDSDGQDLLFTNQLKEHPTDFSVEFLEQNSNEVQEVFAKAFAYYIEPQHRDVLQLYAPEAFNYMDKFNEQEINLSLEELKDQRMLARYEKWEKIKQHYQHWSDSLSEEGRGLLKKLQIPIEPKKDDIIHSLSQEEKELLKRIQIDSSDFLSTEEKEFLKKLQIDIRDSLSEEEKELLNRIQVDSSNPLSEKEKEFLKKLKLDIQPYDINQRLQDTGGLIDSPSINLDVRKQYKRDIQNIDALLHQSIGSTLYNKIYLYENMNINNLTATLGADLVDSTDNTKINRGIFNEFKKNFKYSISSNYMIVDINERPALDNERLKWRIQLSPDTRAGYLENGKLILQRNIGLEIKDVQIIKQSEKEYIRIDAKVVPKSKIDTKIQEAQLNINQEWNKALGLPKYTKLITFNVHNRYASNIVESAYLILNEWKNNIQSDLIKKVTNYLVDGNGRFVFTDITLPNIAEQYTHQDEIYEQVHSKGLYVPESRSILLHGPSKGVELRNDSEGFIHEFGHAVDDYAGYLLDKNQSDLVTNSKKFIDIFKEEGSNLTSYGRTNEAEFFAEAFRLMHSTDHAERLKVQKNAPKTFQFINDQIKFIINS
BH1578 lux ind: inducers of Vibrio cholerae quorum light production without autoinducers; V. cholerae BH1578 lux reporter, luminescence, 6 h; 350,000 compounds, 0.16% hits; activation, % at 18.7 µM; in the data active = activation mostly above about 9.7%, no sharp cut-off; inconclusive = no clear call, values can overlap the other calls; inactive = mostly below about 3.7%
MazEF act: increases E. coli MazEF RNase cleavage of RNA. P0AE70. FAM/BHQ RNA-DNA oligo cleavage fluorescence, 5 h. activation, % at 20 µM. 350,000 compounds, 0.32% hits; in the data active = activation above about 50%
* hit, by the source's call; i = inactive; ? = inconclusive; nt = no result given; + = active, no number. Rule as the data show it, unless noted: active = inhibition above about 30%; inconclusive = no clear call, values can overlap the other calls; inactive = below that.

SMILES	BoNT A protease	BoNT F protease	Bead autofluor	Anthrax LF prot	BH1578 lux ind	MazEF act
CCCSc1cc(=O)n(-c2ccccc2)nc1C(=O)O	-0.1	-1.2	1895	-1.4	-0.5	6.0
O=C(Oc1ccc2cccc(OC(=O)N3CCOCC3)c2c1)N1CCOCC1	-2.3	-26.5	5113	0.8	-3.4	-6.9
Cc1cc(C)nc(SCc2cc(=O)c(OC(=O)c3cccc([N+](=O)[O-])c3)co2)n1	3.6	33.3	7578	1.2	-0.5	5.5
CC1CCCCN1C(=O)COC(=O)C1CCN(S(=O)(=O)c2ccc3c(c2)OCCO3)CC1 (stereo not given)	-46.1	-80.3	17025*	-7.9	i	3.5
COc1ccccc1NC(=S)NCc1ccc2c(c1)cc(C)n2C	33.4*	-119.8	2036	-75.2	i	11.9
O=C(NCC1CCCO1)c1cccs1 (stereo not given)	?	-6.8	17278*	-0.1	-0.2	0.7
CCOC(=O)COn1c(=O)c(-c2ccccc2)[n+]([O-])c2ccccc21	1.6	31.1	3611	29.7*	i	12.3
CCOCC(=O)Nc1c(C(=O)Nc2ccc(OC)cc2OC)oc2ccccc12	?	-0.9	24944*	-1.4	-1.0	-0.8
CC1CCCCC12NC(=O)N(CC(=O)NC(=O)NCc1ccco1)C2=O (stereo not given)	0.6	-2.3	22867*	-1.8	-7.1	-5.3
CCCCNS(=O)(=O)c1ccc(OC)c2ncccc12	?	2.2	19492*	-0.1	i	2.7
CC1CCc2nc(NC(=O)C3CC3)sc2C1 (stereo not given)	0.2	4.3	2754	1.2	i	11.3
O=C(CCCn1c(SCC(=O)c2ccc(Cl)cc2)nc2ccccc2c1=O)NCc1ccco1	nt	nt	nt	nt	-0.5	-20.5
O=C1CCC(C(=O)Nc2cccc(S(=O)(=O)Nc3ccccc3F)c2)=NN1	-0.2	-3.4	3741	-5.2	-13.0	5.4
O=C(Nc1ccc(N2CCOCC2)cc1)c1cccc(S(=O)(=O)N2CCCC2)c1	-6.9	-8.1	25105*	-4.0	2.7	-5.0
O=C(NC(Cc1ccccc1)C(=O)O)c1ccc(S(=O)(=O)N2CCOCC2)cc1 (stereo not given)	0.2	-0.8	19429*	-1.0	i	0.5
CC(=O)Nc1ccc(S(=O)(=O)N/N=C/c2ccc(C)s2)cc1	-1.4	-10.6	2536	0.3	-0.2	-6.1
O=C(N/C(=C/c1ccccc1F)C(=O)N1CCCCC1)c1ccccc1	-3.9	-1.4	2958	4.7	i	6.4
COc1ccc(OC)c(N(CC(N)=O)S(=O)(=O)c2ccc(OC)c(OC)c2)c1	0.2	-0.1	20080*	-1.2	-0.2	-1.2
COC(=O)c1cc(OC)c(OC)cc1NC(=O)CSc1nnc(-c2cccnc2)n1C	-3.7	-6.3	20945*	1.0	-2.0	8.5
O=C(OCc1nc2ccccc2[nH]1)C12CC3CC(CC(C3)C1)C2	-3.5	-11.1	17109*	-4.8	-0.8	2.8
Cc1nc2ccccc2n1CC(=O)NCc1ccccc1	0.9	4.3	22747*	0.2	-0.2	10.0
O=C(O)c1ccc(C(=O)Nc2cccc3ccccc23)c(C(=O)O)c1	-0.4	-1.0	3372	-4.8	224.8*	7.4
CN(C)c1ccc(C(O)P(=O)(OC2CCCCC2)OC2CCCCC2)cc1 (stereo not given)	nt	nt	nt	nt	-0.2	8.3
O=c1c2ccccc2c(C=Nc2ccc(O)cc2)c(O)n1Cc1ccccc1	-0.5	-2.1	4713	-2.8	-0.4	+
O=C(Cn1c(CC(=O)N2CCCC2)nc2ccccc21)NCc1ccccc1	-1.2	-3.3	24078*	-0.5	0.5	-0.7
SMILES	BoNT A protease	BoNT F protease	Bead autofluor	Anthrax LF prot	BH1578 lux ind	MazEF act
CC1(C(=O)NCc2ccccc2Br)CCN1Cc1csc2ccccc12 (stereo not given)	-0.6	2.9	3697	0.6	-0.6	nt
Cc1ccc(/C=N/NC(=O)Cc2c(F)cccc2Cl)s1	-1.3	0.9	4853	-1.1	i	-1.8
O=C(NC1CCCC1)C1c2ccccc2C(=O)N1CCCN1CCOCC1 (stereo not given)	-1.2	-10.8	4298	-6.8	-0.2	8.3
CC(=O)Nc1ccc(NC(=O)C2CCN(S(=O)(=O)c3ccc4c(c3)OCCO4)CC2)cc1	0.2	-2.4	3767	-5.4	0.6	3.8
COc1cccc(-c2nnc(SCC(=O)Nc3ccc(OC)c(OC)c3)n2N)c1	-1.5	-4.5	23134*	-1.3	-5.3	3.3
Cc1ccc(C2NC(c3ccc(C)cc3)C(C)C(=NO)C2C)cc1 (stereo not given)	-0.8	-9.9	8306	-2.8	1.7	0.1
